A selection: hits, their analogues and other compounds. The true share with any hit is near 1.8%.
MRP reversal: reversal of MRP1-mediated doxorubicin resistance, primary screen, H69AR cells, doxorubicin co-treatment | H69AR cells + 2 uM doxorubicin, CellTiter-Glo, 72 h | differential viability (reversal), % at 10 µM | hit rate 0.04% among 85,000 | AID 602, 2007;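 active means viability drop by adding the cancer drug above about 55%, with treated viability meeting a 40% cutoff, limit read from the data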;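 further: viability without doxorubicin minus viability with 2 µM doxorubicin for each compound; larger differential means the compound sensitizes cells more to doxorubicin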
GALR2 antag: GALR2 antagonists in receptor-expressing cells, primary screen; hit rate 0.39% among 140,000; AID 828, 2007; antagonist mode; inhibition, % at 4 µM; in the data active means inhibition above about 27%;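 further: cells stimulated with galanin 1-16 at roughly its EC80; 0% = agonist challenge control and 100% = basal control without agonist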
S1P2 antag: human S1P2 receptor antagonists, primary screen, cell-based; cell-based S1P2 antagonist assay, inhibition at 5 uM; inhibition, % at 5 µM; Sphingosine 1-phosphate receptor 2 (Homo sapiens), O95136; hit rate 0.21% among 97,000; AID 736, 2007; in the data active means inhibition above about 45%;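 further: CRE beta-lactamase reporter cells expressing human S1P2 stimulated with S1P; 0% = agonist at EC80 alone and 100% = agonist plus reference antagonist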
Target sequence (O95136 whole entry, looked up): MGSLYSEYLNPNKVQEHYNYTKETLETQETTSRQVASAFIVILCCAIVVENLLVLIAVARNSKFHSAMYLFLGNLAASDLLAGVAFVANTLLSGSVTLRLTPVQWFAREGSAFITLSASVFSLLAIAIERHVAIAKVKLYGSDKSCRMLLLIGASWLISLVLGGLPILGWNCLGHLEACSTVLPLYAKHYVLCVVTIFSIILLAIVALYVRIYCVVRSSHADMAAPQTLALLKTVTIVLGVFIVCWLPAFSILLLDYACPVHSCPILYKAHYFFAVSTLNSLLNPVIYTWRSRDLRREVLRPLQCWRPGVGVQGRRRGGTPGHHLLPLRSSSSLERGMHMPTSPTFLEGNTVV
MRP1 act: H69AR viability gain despite doxorubicin, primary screen, MRP-1 activator project, H69AR cells, CellTiter-Glo | viability rescue | viability increase, % at 10 µM | hit rate 0.61% among 140,000 | AID 799, 2007;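 active means viability gain under doxorubicin at or above a set limit, the compound median plus 3 SD, cut at about 4.7% in these data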;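 further: MRP-1 overexpressing cells given doxorubicin 25 µM after compound pretreatment; 18-22 h compound pretreatment then 72 h with doxorubicin before readout; 0% = doxorubicin-only wells and 100% = vehicle-treated cells without doxorubicin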
S1P2 agonist: S1P2 receptor agonists, primary screen, cell-based. Sphingosine 1-phosphate receptor 2 (Homo sapiens), O95136. S1P2-expressing cell line, agonist reporter read-out. activation, % at 4.5 µM. hit rate 0.46% among 97,000. AID 729, 2007; in the data active means activation above about 16%;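 further: 0% = vehicle low control and 100% = maximal reference agonist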
GALR2 ag: GALR2 receptor agonists, primary screen, cell-based | Galanin receptor type 2 (Homo sapiens), O43603 | GALR2-expressing cells, agonist activation read-out | activation, % (concentration not given with the values) | hit rate 0.48% among 140,000 | AID 803, 2007; in the data active means activation above about 5%, passing the limit was not always enough;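 further: 0% = vehicle buffer wells and 100% = reference agonist at full effect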
An asterisk follows results filed as active; nt = no result shown.

SMILES	MRP reversal	GALR2 antag	S1P2 antag	MRP1 act	S1P2 agonist	GALR2 ag
CC(=O)Nc1nonc1NC(C)=O	2	4	3	-2	-5	1
C=CCOc1ccc(C2C(C(=O)c3ccco3)=C(O)C(=O)N2Cc2cccnc2)cc1 (stereo not given)	6	-3	1	-1	-5	-3
CCOC(=O)c1c(-c2cccc([N+](=O)[O-])c2)csc1NC(=O)C1CCCCC1	nt	-9	-2	9.4*	-2	-2
COc1cccc(N2C(=O)CC(N3CCC(C(N)=O)(N4CCCCC4)CC3)C2=O)c1 (stereo not given)	8	-7	-7	-3	-3	-2
c1ccc(OCCSc2nnnn2-c2ccccc2)cc1	16	11	14	0	62*	-1
Cn1cc(Br)c(C(=O)NNC(=O)c2ccc(Br)cc2)n1	nt	11	nt	7.6*	nt	0
Cc1ccc(-n2c(C)nnc2SCC(=O)Nc2ccccc2)cc1	8	-3	-1	5.9*	-8	-1
CCn1c2ccccc2c2nc3cc(S(=O)(=O)N4CCOCC4)ccc3nc21	-5	-19	-32	-2	31*	2
N#Cc1c(-c2ccccc2)nc(SCC(=O)N(c2ccccc2)c2ccccc2)[nH]c1=O	nt	-8	nt	7.5*	nt	-1
CCC1(CC)C(=O)N(C)C(=O)NC1=NCc1ccccc1	nt	-8	5	0	-5	-3
CC(=O)N1CCc2cc(S(=O)(=O)NC(CC(C)C)C(=O)N3CCn4c3nc3ccccc34)ccc21 (stereo not given)	2	-11	-3	-1	-2	-1
CCn1c(=S)[nH]c2nc3c(cc2c1=O)CCCC3	-7	15	0	-2	-5	-1
Clc1ccc2[nH]c3c(NCCCN4CCOCC4)ncnc3c2c1	6	13	-19	-6	4	-3
CCC(Oc1ccccc1)C(=O)Nc1nnc(C(F)(F)F)s1 (stereo not given)	9	7	-7	10*	-2	-1
O=C1/C(=C\c2cccs2)N=C(c2cccs2)N1Nc1ccccc1	8	0	-10	6.9*	-6	-2
COc1cccc(-n2c(SCC(=O)Nc3sc4c(c3C(N)=O)CCC4)nc3ccccc3c2=O)c1	nt	3	-32	-4	19*	-2
Cc1cccc(NC(=O)CSc2nc(-c3ccccc3)c(C#N)c(=O)[nH]2)c1C	nt	-5	-13	9.1*	-9	-2
CCn1c2ccc(C)cc2c2nnc(NN)nc21	nt	-9	nt	-4	nt	1
CCOC(=O)Nc1ccc2c(c1)N(C(=O)CCN1CCOCC1)c1ccccc1S2=O (stereo not given)	0	41*	29	-5	-10	-2
COc1ccccc1-n1c(SCC(=O)Nc2ccc(F)cc2)nc2c(c1=O)SCC2	-32	9	nt	-3	nt	-1
Cc1ccc(/C(=N\O)c2oc3c(C)c4oc(=O)cc(C)c4cc3c2C)cc1	-5	-1	-35	-7	8	-1
C=CCn1c(NS(=O)(=O)c2ccccc2)c(S(=O)(=O)c2ccc(C)cc2)c2nc3ccccc3nc21	nt	-7	nt	2	nt	3
COc1ccc(NC(=O)CSc2nnc(CCC(=O)Nc3ccc(C)c(Cl)c3)n2C)cc1	nt	-1	2	-2	-3	-4
CC1=C(C(=O)Nc2ccccc2)C(c2ccc(C)o2)N2C(=O)CSC2=N1 (stereo not given)	-3	-11	12	11*	-6	1
CCCn1c(OC)nc2c1c(=O)n(C)c(=O)n2C	4	7	nt	-3	nt	-3
SMILES	MRP reversal	GALR2 antag	S1P2 antag	MRP1 act	S1P2 agonist	GALR2 ag
COC(=O)c1sccc1-n1cccc1C(=O)C(=O)N1CC(C)OC(C)C1 (stereo not given)	-3	12	-5	-2	-9	-2
C=CCn1c(N)c(C(=O)OC(C)(C)C)c2nc3ccccc3nc21	-11	17	-28	-3	2	2
C/C(=N/NC(=O)c1ccncc1)c1cc2ccc(O)cc2oc1=O	nt	-24	nt	-1	nt	7.5*
O=C(Nc1ccc(Cl)cc1)C1CCCN(S(=O)(=O)c2cnc[nH]2)C1 (stereo not given)	11	1	3	4.9*	-7	-1
Fc1ccccc1N1CC(c2ccccc2)C(c2cccs2)=N1 (stereo not given)	6	-7	-34	-2	23*	46*
O=C(NCCN1C(=O)S/C(=C/c2ccccc2)C1=O)C1CCCN1C(=O)c1cccs1 (stereo not given)	nt	24	nt	7.5*	nt	-2
N#C/C(=N\Nc1ccccc1F)C(=N)N1CCCCC1	11	24	4	8.2*	-5	-2
O=C(CN1C(=O)C2C3c4ccccc4C(c4ccccc43)C2C1=O)Nc1ccccc1C(=O)O (stereo not given)	nt	3	nt	0	nt	0
CCC1=Nc2cc(C(=O)NCCCOC)ccc2Sc2ccccc21	-26	5	-2	-4	-1	-2
COc1ccc(C(=O)c2sc3nc(-c4ccc(OC)cc4)ccc3c2N)cc1	nt	6	nt	-2	nt	-1
CN(CC(=O)NCCC1=CCCCC1)S(=O)(=O)c1ccc2c(c1)c(=O)n(C)c(=O)n2C	-4	-4	-25	-2	-5	-3
Cc1ccc(S(=O)(=O)Nc2ccc3nc(C)sc3c2)cc1	6	15	6	-3	-3	0
COc1ccccc1NC(=O)CSC(N)=O	-27	-14	-2	5.6*	0	-1
COC(=O)c1sccc1NC(=S)N1CCN(c2cc(C)ccc2C)CC1	nt	5	nt	-3	nt	-1
COc1ccccc1CN1CC(C(=O)NCc2cccnc2)CC1=O (stereo not given)	6	-5	-13	0	-4	-1
COc1cc(OC)cc(-c2cc3nc(C)cc(N4CCN(C(=O)c5ccco5)CC4)n3n2)c1	nt	-6	-31	-2	5	1
Cc1ccc(NC(=O)N(Cc2nc3ccccc3c(=O)[nH]2)Cc2cccs2)cc1	nt	-5	nt	1	nt	-2
CN(C)S(=O)(=O)c1ccc(Cl)c(NC(=O)CSc2nc3ccccc3c(=O)n2CCCN2CCOCC2)c1	nt	2	nt	-1	nt	0
Cc1ccc(C2CC(=O)c3cnc(N4CCc5ccccc5C4)nc3C2)cc1 (stereo not given)	11	-5	3	-4	581*	-4
CC(C)(C)NC(=O)C(c1ccco1)N(C(=O)Cn1nnc(-c2ccc(F)cc2)n1)c1ccccc1F (stereo not given)	10	-7	-1	0	19*	-1
CCc1ccc(-c2nc(-c3ccncc3)no2)cc1	11	1	5	5.8*	-8	-3
N#Cc1c(-c2cccs2)nc(SCC(=O)c2cccs2)[nH]c1=O	nt	-10	-7	5.6*	0	-1
COc1ccc(OC)c(NC(=O)CSc2nnc(CNC(=O)COc3ccc(Cl)cc3)o2)c1	13	1	26	5.6*	-4	0
CCOC(=O)c1c(NC(=O)CSc2n[nH]c(CNc3ccccc3)n2)sc(C)c1C	-9	-2	-16	-5	-2	0
Cc1ccc2[nH]c(=O)c(C(c3nnnn3C3CCCC3)N3CCCc4ccccc43)cc2c1 (stereo not given)	-20	10	1	19*	-6	-2
COC(=O)C1=CN(C(C)C)C=C(C(=O)OC)C1c1cccc(OC)c1	15	3	-17	-2	12	21*
CCOc1ccc(Cn2c3ccc(OC)cc3c3nc4ccccc4nc32)cc1	nt	7	nt	-3	nt	-2
COc1ccc(N2CCN(c3nc(NCCO)nc(N4CCOCC4)n3)CC2)cc1	19	-3	4	1	-5	-1
O=C(Nc1ccccc1)c1cc(S(=O)(=O)N2CCSCC2)ccc1Cl	nt	0	nt	-1	nt	0
